# Data as given in PubChem BioAssay AID1159580 (chemical genetic matrix, 2015).
# In all, about 5,500 compounds went through this assay and about 2,000 (36%) were called active. Another 18% or so got no clear call; they are omitted. Some of the results follow. Values without a mark were called inactive. Rule as the data show it: active = normalized growth mostly below about 0.91 (no sharp cut-off); inconclusive = no clear call, values can overlap the other calls; inactive = mostly above about 0.92.
# Experiment: chemical genetic growth profiling, strain panel (AID 1159580);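 also: tested at 20 µM; growth read once vehicle control cultures reached saturation at 30 °C; 1 = growth at the plate median or of vehicle wells; lower values mean less growth of the strain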
# Details: S. cerevisiae deletion strains, growth OD
# [1] = locus YAL013W, strain DEP1, hits give low values
# [2] = locus YBR229C, strain ROT2, hits give low values
# [3] = locus YDL101C, strain DUN1, hits give low values
# [4] = locus YEL061C, strain CIN8, hits give low values
# [5] = locus YGR078C, strain PAC10, hits give low values
# [6] = locus YHR030C, strain SLT2, hits give low values
# [7] = locus YJR043C, strain POL32, hits give low values
# [8] = locus YLR039C, strain RIC1, hits give low values
# [9] = locus YLR262C, strain YPT6, hits give low values
# [10] = locus YMR263W, strain SAP30, hits give low values
# [11] = locus YMR307W, strain GAS1, hits give low values
# [12] = locus YNL128W, strain TEP1, hits give low values
# [13] = locus YNL322C, strain KRE1, hits give low values
structure (smiles),measurement,setting,value
COc1cccc(C2C3=C(CC(C)(C)CC3=O)OC3=C2C(=O)CC(C)(C)C3)c1O,normalized growth,[1],1
same,normalized growth,[2],0.987
same,normalized growth,"locus YCL061C, strain MRC1, hits give low values",1.02
same,normalized growth,[3],1.01
same,normalized growth,"locus YDL134C, strain PPH21, hits give low values",0.978
same,normalized growth,"locus YDR150W, strain NUM1, hits give low values",1.04
same,normalized growth,[4],0.965
same,normalized growth,[5],1
same,normalized growth,[6],1.08
same,normalized growth,"locus YHR087W, strain rtc3, hits give low values",0.958
same,normalized growth,[7],1.03
same,normalized growth,"locus YJR075W, strain HOC1, hits give low values",1
same,normalized growth,"locus YKL190W, strain CNB1, hits give low values",0.988
same,normalized growth,[8],1.08
same,normalized growth,"locus YLR058C, strain SHM2 (second series), hits give low values",0.991
same,normalized growth,"locus YLR085C, strain ARP6, hits give low values",0.977
same,normalized growth,[9],1.04
same,normalized growth,"locus YML094W, strain GIM5, hits give low values",1.01
same,normalized growth,"locus YMR219W, strain ESC1, hits give low values",1
same,normalized growth,[10],0.999
same,normalized growth,[11],0.876
same,normalized growth,[12],0.983
same,normalized growth,"locus YNL153C, strain GIM3, hits give low values",1
same,normalized growth,"locus YNL298W, strain CLA4 (second series), hits give low values",0.927
same,normalized growth,[13],0.993
same,normalized growth,"locus YNR030W, strain Alg12, hits give low values",0.977
same,normalized growth,"locus YOL006C, strain TOP1, hits give low values",0.947
same,normalized growth,"locus YPL055C, strain LGE1, hits give low values",1
same,normalized growth,"locus YPL241C, strain CIN2, hits give low values",1.01
same,normalized growth,"locus YPR135W, strain CTF4, hits give low values",0.976
CC(Cc1ccc(O)c(O)c1)C(C)Cc1ccc(O)c(O)c1 (configuration not stated),normalized growth,[1],0.625 (active)
same,normalized growth,"locus YBR021W, strain FUR4, hits give low values",0.952
same,normalized growth,[2],0.909 (active)
same,normalized growth,"locus YCL029C, strain bik1, hits give low values",0.916
same,normalized growth,"locus YDL035C, strain GPR1, hits give low values",0.774 (active)
same,normalized growth,"locus YDL074C, strain BRE1, hits give low values",0.48 (active)
same,normalized growth,[3],0.522 (active)
same,normalized growth,"locus YDL185W, strain tfp1, hits give low values",0.995
same,normalized growth,"locus YDL192W, strain arf1, hits give low values",0.896 (active)
same,normalized growth,"locus YDR101C, strain arx1, hits give low values",0.939
same,normalized growth,"locus YDR162C, strain NBP2, hits give low values",0.428 (active)
same,normalized growth,"locus YDR318W, strain mcm21, hits give low values",0.955
same,normalized growth,"locus YDR388W, hits give low values",0.895 (active)
same,normalized growth,"locus YDR502C, strain sam2, hits give low values",0.813 (active)
same,normalized growth,[4],0.681 (active)
same,normalized growth,"locus YER110C, hits give low values",0.988
same,normalized growth,"locus YER155C, strain BEM2, hits give low values",0.756 (active)
same,normalized growth,"locus YER167W, strain BCK2, hits give low values",0.957
same,normalized growth,"locus YGL078C, strain dbp3, hits give low values",0.999
same,normalized growth,"locus YGL086W, strain mad1, hits give low values",0.909 (active)
same,normalized growth,"locus YGL248W, strain PDE1, hits give low values",0.814 (active)
same,normalized growth,[5],0.818 (active)
same,normalized growth,"locus YGR135W, strain pre9, hits give low values",0.854 (active)
same,normalized growth,"locus YGR229C, strain SMI1, hits give low values",0.419 (active)
same,normalized growth,"locus YGR252W, strain gcn5, hits give low values",0.792
same,normalized growth,[6],0.87 (active)
same,normalized growth,"locus YHR079C, strain IRE1 (second series), hits give low values",0.904 (active)
same,normalized growth,"locus YHR094C, strain hxt1, hits give low values",1.01
same,normalized growth,"locus YHR129C, strain ARP1, hits give low values",0.73 (active)
same,normalized growth,"locus YHR200W, strain rpn10, hits give low values",0.964
same,normalized growth,"locus YIL066C, strain RNR3, hits give low values",0.61 (active)
same,normalized growth,"locus YIL073C, strain SPO22, hits give low values",0.499 (active)
same,normalized growth,"locus YIL125W, strain kgd1, hits give low values",1
same,normalized growth,"locus YIR030C, strain dcg1, hits give low values",0.903 (active)
same,normalized growth,"locus YJL095W, strain BCK1, hits give low values",0.113 (active)
same,normalized growth,"locus YJL134W, strain LCB3, hits give low values",0.909 (active)
same,normalized growth,"locus YJL168C, strain set2, hits give low values",0.983
same,normalized growth,"locus YJL187C, strain SWE1 (second series), hits give low values",0.621 (active)
same,normalized growth,[7],0.425 (active)
same,normalized growth,"locus YKL009W, strain mrt4, hits give low values",0.993
same,normalized growth,"locus YKL068W, hits give low values",1.01
same,normalized growth,"locus YKL085W, strain MDH1 (second series), hits give low values",0.992
same,normalized growth,"locus YKL085W, strain MDH1, hits give low values",0.992
same,normalized growth,"locus YKR001C, strain vps1, hits give low values",0.882 (active)
same,normalized growth,[8],0.293 (active)
same,normalized growth,"locus YLR058C, strain SHM2, hits give low values",0.643 (active)
same,normalized growth,"locus YLR102C, strain apc9, hits give low values",1.01
same,normalized growth,[9],0.616
same,normalized growth,"locus YLR268W, strain sec22, hits give low values",0.853 (active)
same,normalized growth,"locus YLR330W, strain CHS5, hits give low values",0.82 (active)
same,normalized growth,"locus YLR342W, strain FKS1 (second series), hits give low values",0.645 (active)
same,normalized growth,"locus YLR371W, strain rom2, hits give low values",0.919
same,normalized growth,"locus YLR418C, strain cdc73, hits give low values",0.673 (active)
same,normalized growth,"locus YML016C, strain PPZ1, hits give low values",0.746 (active)
same,normalized growth,"locus YML032C, strain rad52, hits give low values",0.927
same,normalized growth,"locus YML124C, strain tub3, hits give low values",0.979
same,normalized growth,"locus YMR078C, strain ctf18, hits give low values",0.973
same,normalized growth,"locus YMR223W, strain ubp8, hits give low values",0.91
same,normalized growth,[10],0.455 (active)
same,normalized growth,[11],0.691
same,normalized growth,"locus YNL067W, strain RPL9B, hits give low values",0.726 (active)
same,normalized growth,[12],0.816 (active)
same,normalized growth,"locus YNL233W, strain BNI4, hits give low values",0.849 (active)
same,normalized growth,"locus YNL250W, strain rad50, hits give low values",1.03
same,normalized growth,"locus YNL271C, strain bni1, hits give low values",0.997
same,normalized growth,"locus YNL298W, strain CLA4, hits give low values",0.981
same,normalized growth,"locus YNL307C, strain MCK1, hits give low values",0.899 (active)
same,normalized growth,[13],0.522 (active)
same,normalized growth,"locus YNR052C, strain pop2, hits give low values",0.927
same,normalized growth,"locus YOL012C, strain htz1",0.299
same,normalized growth,"locus YOL147C, strain pex11, hits give low values",0.936
same,normalized growth,"locus YOR061W, strain CKA2, hits give low values",0.871 (active)
same,normalized growth,"locus YOR069W, strain VPS5, hits give low values",0.858 (active)
same,normalized growth,"locus YOR136W, strain idh2, hits give low values",1.01
same,normalized growth,"locus YOR144C, strain elg1, hits give low values",0.95
same,normalized growth,"locus YOR184W, strain ser1, hits give low values",0.784 (active)
same,normalized growth,"locus YOR316C, strain cot1, hits give low values",0.999
same,normalized growth,"locus YPR119W, strain clb2, hits give low values",1.01
same,normalized growth,"locus YPR141C, strain kar3, hits give low values",1.01
same,normalized growth,"locus YPR163C, strain tif3, hits give low values",0.982
same,normalized growth,"locus YPR167C, strain met16, hits give low values",0.952
same,normalized growth,"strain wtn01, hits give low values",0.892 (active)
